Records with an inconclusive call do not appear. Entries that show only a call come without a potency. Calls of active or inactive are those of the source. Calls come from the whole dose curve; as a rule, active = well fitted cell-killing curve with a large enough effect; inconclusive = small, poorly fitted or top-dose-only effect; inactive = flat fitted curve, though single readings scatter.

The nature of this experiment: Compound cytotoxicity measured by an ATP content assay as a counter-screen for lead compounds in human iPSC derived neural progenitor cells (hNPCs). The settings on record: human iPSC-derived NPC viability, ATP luminescence; series mostly up to 46.1 µM. The method, boiled down:
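Viability read as luminescent ATP content, 10 min at RT after reagent. Compound incubation of 6, 24 or 72 h on human iPSC-derived neural progenitors pre-cultured 16–20 h; values are percent inhibition.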
On the technique in general: Counterscreens check selectivity or assay interference.
With `O[C@@H](COc1cccc2ncccc12)CN1CCN(C2c3ccccc3[C@@H]3[C@H](c4ccccc42)C3(F)F)CC1` (some centres not stated), the Potency result is “inactive”. For `CC(=Cc1ccccc1)C=C1SC(=S)N(CC(=O)O)C1=O`, the Potency result was “inactive”.

Turning to `Cc1ccc(C(=O)c2ccc(CC(=O)O)n2C)cc1`, the Potency result was “inactive”. The entry for `N#CC1(c2ccc(NC(=O)c3cccnc3NCc3ccncc3)cc2)CCCC1` is “inactive”; for `O=C(/C=C/c1ccc(O)cc1)c1ccc(O)cc1O` it is “inactive”. As for `Cc1c(N)c(=O)n(-c2ccccc2)n1C`, the Potency entry is “inactive”.

Take `O=C(/C=C/c1ccccc1)NCCO`: the Potency entry is “inactive”. As to `Cc1ccc(O)c(N=Nc2ccccc2)n1`, the Potency is 4.35 µM (active). In the case of `C[C@@H]1CCN(C(=O)CC#N)C[C@H]1N(C)c1ncnc2[nH]ccc12`, the Potency entry was “inactive”. As for `CN(C)c1cc(NC(=O)CNC(C)(C)C)c(O)c2c1C[C@@H]1C[C@H]3[C@H](N(C)C)C(=O)C(C(N)=O)=C(O)[C@@]3(O)C(=O)C1=C2O`, the Potency result was “inactive”. The figure for `O=C1C(Cl)=C(NCCN2CCOCC2)C(=O)c2ncccc21` is 1.73 µM (active). As for `CC(C)OC(=O)CCCC=CC[C@@H]1[C@H](C=C[C@@H](O)COc2cccc(C(F)(F)F)c2)[C@H](O)C[C@@H]1O`, the Potency result is “inactive”. To `CC1=C(CO)C(=O)O[C@@H]([C@@H](C)[C@H]2CC[C@H]3[C@@H]4C[C@H]5O[C@]56[C@@H](O)C=CC(=O)[C@]6(C)[C@@H]4CC[C@]23C)C1` belongs “inactive”.

On to `COc1cc2nc(N3CCN(C(=O)C4CCCO4)CC3)nc(N)c2cc1OC` (configuration not stated), for which the Potency entry was “inactive”. With `O=C(O)c1cccc(-c2noc(-c3ccccc3F)n2)c1`, the Potency was 5.48 µM (active). To `COc1ccc2nc(NC(=O)Nc3ccccc3)sc2c1` belongs 7.74 µM (active). With `Oc1ccc(/C=C/c2cc(O)cc(O)c2)cc1`, the Potency is 9.75 µM (active).

For `CC[C@]1(O)C[C@H]2CN(CCc3c([nH]c4ccccc34)[C@@](C(=O)OC)(c3cc4c(cc3OC)N(C=O)[C@H]3[C@@](O)(C(=O)OC)[C@H](OC(C)=O)[C@]5(CC)C=CCN6CC[C@]43[C@@H]65)C2)C1`, the Potency entry was “inactive”. In the case of `COc1ccc(CC2=NN3C([C@@H](CCc4ccccc4)[C@@H](C)O)=NC(C)C3C(=O)N2)cc1OC` (some centres not stated), the Potency entry was “inactive”.

Take `Nc1ccc(O)c(C(=O)O)c1`: the Potency result is “inactive”. The entry for `CN1CCN(c2cc3c(nn2)Oc2ccccc2N3C)CC1` is “inactive”; for `CCCS(=O)c1ccc2nc(NC(=O)OC)[nH]c2c1` (configuration not stated) it is “inactive”; for `Nc1ncnc2c1ncn2[C@@H]1O[C@@H](CO)[C@H](O)[C@H]1O` it is “inactive”.

Regarding `O=C(O)c1ccccc1NCCc1ccccc1`, the Potency entry is “inactive”. Consider `Cc1cccc(C#Cc2ccccc2)n1`, for which the Potency is 9.75 µM (active). For the molecule `CC(C(=O)O)c1ccc(C(=O)c2ccccc2)s1` (configuration not stated), the Potency entry is “inactive”. `Cc1csc(NC(=O)c2sc3nc4c(c(C(F)(F)F)c3c2N)CCC4)n1`: the Potency is 1.95 µM (active). For `O=c1oc2cc(O)ccc2s1`, the Potency result is “inactive”.

As to `O=C(Nc1ccc([N+](=O)[O-])cc1Cl)c1cc(Cl)ccc1O`, the Potency was 8.69 µM (active). To `COCCn1c2c([n+](Cc3cnccn3)c1C)C(=O)c1ccccc1C2=O` belongs 0.69 µM (active).

Take `CC(O)=C(C#N)C(=O)Nc1ccc(C(F)(F)F)cc1`: the Potency was 13.8 µM (active).

On to `COc1ccc(-c2cc(=S)ss2)cc1`, for which the Potency result was “inactive”.
